Measurements from PubChem BioAssay.
Calls of active or inactive are those of the source. Unless noted, how the calls were made is not given here.

Assays:
[1] = anti-His antibody binders, primary screen, artefact control for SMM control protein annotation, biochemical, small-molecule microarray, 635 nm fluorescence (AID 1128); conditions: anti-His Alexa647 antibody binding, higher = more signal;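 further: score merges feature fluorescence with signal-to-noise for each printed compound spot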
[2] = system: Human papillomavirus type 1a E7 protein (residues 1-88); experiment: HPV1a E7 small-molecule binders, primary screen, biochemical, small-molecule microarray, residues 1-88, 635 nm (AID 1129); conditions: small-molecule microarray binding, fluorescence 635 nm; higher = more signal
[3] = target: Focal adhesion kinase 1 (Homo sapiens) (UniProt Q05397); experiment: small-molecule microarray binders of FAK, primary screen, biochemical, 635/667 nm fluorescence, BSA, DTT (AID 1130); conditions: PTK2 binding, 635 nm fluorescence, higher = more signal;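 further: composite of spot emission at 667 nm and signal to noise over triplicate slides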
Focal adhesion kinase 1 (Homo sapiens), sequence (Q05397 whole entry, looked up): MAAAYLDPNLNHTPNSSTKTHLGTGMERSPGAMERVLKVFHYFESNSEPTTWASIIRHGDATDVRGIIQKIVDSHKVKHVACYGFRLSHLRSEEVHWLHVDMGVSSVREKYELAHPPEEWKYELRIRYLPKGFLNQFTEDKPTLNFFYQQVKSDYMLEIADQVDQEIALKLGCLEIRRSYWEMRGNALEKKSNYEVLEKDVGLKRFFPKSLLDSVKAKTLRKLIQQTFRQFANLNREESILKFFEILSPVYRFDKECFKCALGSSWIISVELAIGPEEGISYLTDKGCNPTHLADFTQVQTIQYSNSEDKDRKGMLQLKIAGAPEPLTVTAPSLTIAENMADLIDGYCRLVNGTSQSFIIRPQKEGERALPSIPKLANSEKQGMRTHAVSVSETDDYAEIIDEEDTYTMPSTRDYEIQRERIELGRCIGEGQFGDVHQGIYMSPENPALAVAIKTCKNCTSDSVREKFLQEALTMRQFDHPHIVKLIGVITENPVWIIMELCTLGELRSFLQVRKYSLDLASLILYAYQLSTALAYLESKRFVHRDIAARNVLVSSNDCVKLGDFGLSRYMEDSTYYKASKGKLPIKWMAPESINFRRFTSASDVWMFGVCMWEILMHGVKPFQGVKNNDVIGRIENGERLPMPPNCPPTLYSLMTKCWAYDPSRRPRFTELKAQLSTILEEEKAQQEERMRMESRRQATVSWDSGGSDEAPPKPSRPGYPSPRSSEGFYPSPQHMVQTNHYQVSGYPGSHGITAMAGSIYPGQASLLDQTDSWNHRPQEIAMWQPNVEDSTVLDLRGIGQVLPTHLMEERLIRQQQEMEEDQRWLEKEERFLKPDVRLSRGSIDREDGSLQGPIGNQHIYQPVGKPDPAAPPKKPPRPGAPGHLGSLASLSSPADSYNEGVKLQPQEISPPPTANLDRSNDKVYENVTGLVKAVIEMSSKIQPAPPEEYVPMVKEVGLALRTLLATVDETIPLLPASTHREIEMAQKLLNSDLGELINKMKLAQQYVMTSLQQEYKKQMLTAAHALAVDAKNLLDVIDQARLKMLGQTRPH

[4] = system: Fibrinogen (Alexa647-labelled); experiment: fibrinogen binders on compound microarrays, profiling panel, artefact control for SMM control-protein annotation, biochemical, small-molecule microarray, 635/667 nm fluorescence (AID 1131); conditions: fibrinogen-A647 binding fluorescence, higher = more signal;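 further: z-score merges 667 nm fluorescence with per-spot signal-to-noise over triplicate slides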
[5] = target: Follistatin (Homo sapiens) (UniProt P19883); experiment: follistatin binders on small-molecule microarrays, primary screen, biochemical, small-molecule microarray, 635/667 nm fluorescence (AID 1132); conditions: FST binding, 635 nm fluorescence, higher = more signal
Follistatin (Homo sapiens), sequence (P19883 whole entry, looked up): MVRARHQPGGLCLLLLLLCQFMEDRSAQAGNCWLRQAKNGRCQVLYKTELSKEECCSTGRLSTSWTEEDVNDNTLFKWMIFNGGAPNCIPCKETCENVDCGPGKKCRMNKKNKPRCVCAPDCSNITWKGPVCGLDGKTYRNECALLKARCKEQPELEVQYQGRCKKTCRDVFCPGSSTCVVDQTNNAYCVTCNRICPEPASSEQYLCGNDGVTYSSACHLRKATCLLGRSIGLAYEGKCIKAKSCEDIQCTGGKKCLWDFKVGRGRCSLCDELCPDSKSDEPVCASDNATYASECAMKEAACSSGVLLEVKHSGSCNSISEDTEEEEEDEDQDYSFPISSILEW

[6] = target: Fibroblast growth factor 2 (Homo sapiens) (UniProt P09038); experiment: FGF2 binders on small-molecule microarrays, primary screen, biochemical, small-molecule microarray, 635/667 nm fluorescence (AID 1133); conditions: small-molecule microarray binding, FGF2, fluorescence 635/667; higher = more signal
Fibroblast growth factor 2 (Homo sapiens), sequence (P09038 whole entry, looked up): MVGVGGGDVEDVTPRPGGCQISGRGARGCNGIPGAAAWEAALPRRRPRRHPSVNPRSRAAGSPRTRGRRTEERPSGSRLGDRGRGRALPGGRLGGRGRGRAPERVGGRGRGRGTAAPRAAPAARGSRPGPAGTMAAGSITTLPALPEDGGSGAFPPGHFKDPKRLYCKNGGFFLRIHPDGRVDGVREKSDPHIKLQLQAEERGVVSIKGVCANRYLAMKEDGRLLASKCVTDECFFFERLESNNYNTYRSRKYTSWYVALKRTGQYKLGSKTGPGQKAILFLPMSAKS

[7] = mitochondrial membrane potential change in A549 cells, profiling panel, cell-based, JC-1 fluorescence, basal, 24 h, 100 nL (AID 1138); conditions: higher = more signal;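 further: A549 lung adenocarcinoma cells under basal conditions with no added stimulus; test concentration not given here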
Lefty1 = Lefty1 binders on small-molecule microarrays, primary screen, biochemical, small-molecule microarray, 635/667 nm fluorescence (AID 1139); conditions: small-molecule microarray binding, fluorescence 635/667; higher = more signal
[8] = system: wheat germ agglutinin (Triticum aestivum), Alexa647-labelled; experiment: wheat germ agglutinin binders on compound microarrays, profiling panel, artefact control for SMM control-protein annotation, biochemical, small-molecule microarray, 635/667 nm fluorescence (AID 1140); conditions: WGA-A647 binding, 635 nm fluorescence, higher = more signal;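 further: score merges 667 nm feature emission with signal to noise over triplicate slides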
[9] = target: Luciferin 4-monooxygenase (Photinus pyralis) (UniProt P08659); experiment: firefly luciferase enzyme inhibitors, primary screen, biochemical, luminescence, purified enzyme, 2006 set (AID 1141); conditions: SteadyGlo luminescence, 30 min, higher = more signal, called active from +8 up or from −8 down;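 further: cell-free assay with purified firefly luciferase at 100 ng per well in PBS; test concentration not given here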
Luciferin 4-monooxygenase (Photinus pyralis), sequence (P08659 whole entry, looked up): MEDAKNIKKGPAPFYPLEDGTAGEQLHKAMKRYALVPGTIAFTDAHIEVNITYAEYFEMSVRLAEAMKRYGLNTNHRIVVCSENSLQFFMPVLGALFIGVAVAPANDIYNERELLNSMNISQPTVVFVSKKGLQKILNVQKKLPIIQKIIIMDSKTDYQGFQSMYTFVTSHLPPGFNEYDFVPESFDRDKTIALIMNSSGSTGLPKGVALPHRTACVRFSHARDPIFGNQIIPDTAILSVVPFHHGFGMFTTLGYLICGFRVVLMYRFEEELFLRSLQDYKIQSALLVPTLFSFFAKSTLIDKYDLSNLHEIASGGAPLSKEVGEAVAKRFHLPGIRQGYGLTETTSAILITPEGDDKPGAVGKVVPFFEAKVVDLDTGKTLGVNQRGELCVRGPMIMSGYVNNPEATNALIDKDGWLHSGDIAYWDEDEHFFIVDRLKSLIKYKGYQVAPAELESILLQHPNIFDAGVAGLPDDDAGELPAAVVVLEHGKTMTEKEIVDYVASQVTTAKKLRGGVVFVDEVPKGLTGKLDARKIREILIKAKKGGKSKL

[10] = system: Wnt5a (protein binding on small-molecule microarray); experiment: Wnt5a binders on small-molecule microarray, primary screen, biophysical, 635/667 nm fluorescence (AID 1142); conditions: 635 nm fluorescence, higher = more signal;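 further: fluorescence read at 667 nm with signal to noise per printed feature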
[11] = cell viability in Huh7 cells, primary screen, cytotoxicity control for HCV replication inhibitor project, CellTiter-Glo luminescence, basal, 48 h (AID 1143); conditions: Huh7 HCV replicon, higher = more signal, called active from +8 up or from −8 down;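 further: Huh7 hepatoma cells carrying a hepatitis C replication reporter with no stimulus; test concentration not given here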
[12] = P. aeruginosa biofilm formation inhibitors, primary screen, PAO1 strain, BacTiter-Glo luminescence, LB-PBS (AID 1144); conditions: 12 h, higher = more signal
[13] = CREB reporter modulators without forskolin, primary screen, cell-based, PC12, CRE-LacZ reporter, unstimulated (AID 1145); conditions: no forskolin, luminescence, 4.5 h, higher = more signal, called active from +8 up or from −8 down
[14] = CREB reporter modulators under forskolin, primary screen, cell-based, PC12, CRE-LacZ reporter, forskolin-stimulated (AID 1146); conditions: luminescence, 4.5 h, higher = more signal, called active from +8 up or from −8 down;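 further: PC12 cells with 6xCRE LacZ reporter stimulated by forskolin 10 µM; beta-galactosidase reporter signal reflecting CREB driven transcription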
[15] = target: Streptavidin (Streptomyces avidinii) (UniProt P22629); experiment: streptavidin binders on small-molecule microarray, primary screen, artefact control for SMM compound annotation, biophysical, 635/667 nm fluorescence (AID 1147); conditions: streptavidin binding, higher = more signal;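 further: signal reflects streptavidin binding to arrayed compounds as a control protein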
Streptavidin (Streptomyces avidinii), sequence (P22629 whole entry, looked up): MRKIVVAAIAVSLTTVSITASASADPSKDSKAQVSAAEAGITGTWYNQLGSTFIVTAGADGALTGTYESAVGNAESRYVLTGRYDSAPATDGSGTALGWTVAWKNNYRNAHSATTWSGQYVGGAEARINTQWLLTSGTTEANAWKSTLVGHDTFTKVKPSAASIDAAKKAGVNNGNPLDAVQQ

[16] = small-molecule binders of probe aInhba, primary screen, biochemical, small-molecule microarray, 635/667 nm fluorescence (AID 1148); conditions: higher = more signal;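 further: score merges 667nm spot fluorescence with signal-to-noise for antibody binding to printed compounds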
Torsin-1A (Homo sapiens) [17] = target: Torsin-1A (Homo sapiens) (UniProt O14656); experiment: torsin A binders from cell lysate, primary screen, small-molecule microarray, wild-type, 635/667 nm (AID 1149); conditions: COS7 hTOR1A-WT lysate, 635 nm fluorescence, higher = more signal
Torsin-1A (Homo sapiens), sequence (O14656 whole entry, looked up): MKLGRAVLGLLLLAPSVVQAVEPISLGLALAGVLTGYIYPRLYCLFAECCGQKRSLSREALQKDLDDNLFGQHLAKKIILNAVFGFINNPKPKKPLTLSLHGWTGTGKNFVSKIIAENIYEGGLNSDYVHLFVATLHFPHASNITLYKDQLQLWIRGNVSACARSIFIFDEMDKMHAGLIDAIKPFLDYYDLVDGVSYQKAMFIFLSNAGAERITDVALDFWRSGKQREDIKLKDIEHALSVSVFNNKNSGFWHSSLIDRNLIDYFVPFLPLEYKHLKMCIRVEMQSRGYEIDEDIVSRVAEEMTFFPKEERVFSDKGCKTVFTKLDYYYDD

Torsin-1A (Homo sapiens) [18] = target: Torsin-1A (Homo sapiens) (UniProt O14656); experiment: small-molecule binders of mutant TOR1A in lysate, primary screen, cell lysate, small-molecule microarray, COS7 lysate, 635/667 nm fluorescence (AID 1150); conditions: COS7 hTOR1A mutant lysate, 635 nm fluorescence, higher = more signal;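 further: score pools 667 nm emission and signal to noise measuring lysate protein binding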
[19] = system: Sonic hedgehog protein (Shh); experiment: small-molecule binders of Shh protein, primary screen, biochemical, small-molecule microarray, 635/667 nm fluorescence (AID 1151); conditions: small-molecule microarray binding, 635 nm fluorescence; higher = more signal;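 further: Shh protein binding to compounds spotted on small-molecule microarray slides; score combines spot fluorescence intensity with signal-to-noise across triplicate slides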

Compound	composite z-score [1]	composite z-score [2]	composite z-score [3]	composite z-score [4]	composite z-score [5]	composite z-score [6]	z-score [7]	composite z-score (Lefty1)	composite z-score [8]	z-score [9]	composite z-score [10]	z-score [11]	z-score [12]	z-score [13]	z-score [14]	composite z-score [15]	composite z-score [16]	composite z-score (Torsin-1A (Homo sapiens) [17])	composite z-score (Torsin-1A (Homo sapiens) [18])	composite z-score [19]
CC(C)C[C@@H]1NC(=O)[C@H]2C[C@@H](C(=O)NCCCCCCN(C)C)[C@@H](c3cccc(OCCO)c3)N2C1=O	2.19	1.01	0.204	0.0478	1.3	1.6	-0.0993	1.65	0.591	-0.156 (inactive)	0.726	0.069 (inactive)	-0.402 (inactive)	0.0124 (inactive)	-0.995 (inactive)	-0.305	-0.0317	1.22	1.32	2.13
CC(=O)OC[C@H]1O[C@H](CCON=C(C)CCN2CCc3nc(-c4ccccc4)c(-c4ccccc4)cc3C2)C=C[C@@H]1OC(C)=O	-0.437	0.0723	0.186	0.476	0.129	-0.138	1.15	0.172	0.563	0.938 (inactive)	-0.192	-1.04 (inactive)	0.23 (inactive)	4.88 (inactive)	0.0929 (inactive)	0.316	0.156	0.0622	0.407	0.287
CCOC(=O)C[C@H]1[C@H](OC(=O)c2ccc(C(=O)c3ccccc3)cc2)[C@@H](NC(=O)c2ccc(-c3ccccc3)cc2)c2cc(OCCCO)ccc2N1C(=O)c1ccc2ccccc2n1	0.128	1.01	0.0723	0.873	0.864	0.688	0.421	1.07	0.185	0.881 (inactive)	0.599	-0.0434 (inactive)	-1.22 (inactive)	-0.738 (inactive)	-0.286 (inactive)	1.44	-0.102	0.274	0.408	1.11
O=C(NN=C1C[C@@H](O)[C@@H](O)[C@@H]2[C@@H]3C(=O)N(c4ccc(F)cc4F)C(=O)[C@@H]3CC[C@@H]12)OCc1ccccc1	0.419	0.117	-0.179	0.723	0.385	-0.191	-0.281	0.341	0.336	0.894 (inactive)	-0.132	0.375 (inactive)	1.21 (inactive)	0.16 (inactive)	0.829 (inactive)	0.98	-0.128	0.871	0.464	-0.33
CO[C@@H]1COC(=O)CC=C[C@@H](C)[C@H](OC)COC(=O)[C@H](COCc2ccccc2)NC(=O)CC=C[C@H]1C	-1.36	-2.53	-0.843	-1.21	1.43	0.513	-0.169	1.12	-1.13	0.518 (inactive)	-0.0092	-0.069 (inactive)	0.204 (inactive)	0.0664 (inactive)	-0.707 (inactive)	-1.15	-0.253	1.35	0.263	1.5
O=C1C2C=CC(C(O)c3ccc([N+](=O)[O-])cc3)N(Nc3ccc([N+](=O)[O-])cc3)C2C(=O)N1c1ccccc1 (stereo not given)	0.953	1.24	0.719	0.952	-0.0127	-0.519	-1.95	-0.139	1.37	0.319 (inactive)	0.71	0.301 (inactive)	-0.328 (inactive)	-0.228 (inactive)	0.554 (inactive)	0.903	0.154	0.128	0.726	-0.114
COCCOC(=O)N1C(=O)[C@@]2(c3cc(C#CC4(O)CCCCCC4)ccc31)[C@H](c1ccc(OCCO)cc1)N1[C@H](c3ccccc3)[C@H](c3ccccc3)OC(=O)[C@H]1[C@@H]2C(=O)NC[C@H](O)c1ccccc1	1.67	1.21	0.184	0.946	1.15	0.909	-1.52	0.907	0.784	-1.05 (inactive)	0.524	-5.42 (inactive)	-0.903 (inactive)	-0.61 (inactive)	0.753 (inactive)	0.246	0.0658	0.225	0.514	1.23
CC(C)=NOCc1ccc(-c2cc(-c3ccccc3)no2)cc1	0.0906	0.272	0.0171	0.108	0.0806	0.437	-0.405	0.003	-0.477	0.534 (inactive)	0.102	0.517 (inactive)	1.5 (inactive)	-0.797 (inactive)	0.275 (inactive)	0.06	-0.23	0.299	-0.223	0.253
COC(=O)[C@@]1(Cc2ccc(OC)cc2)[C@H]2c3cc(C(=O)N4CCCC4)n(Cc4cc(F)c(F)c(F)c4)c3C[C@H]2CN1C(=O)c1ccccc1	2.21	1.26	0.59	1.02	1.19	-0.149	0.649	-0.551	1.31	1.95 (inactive)	2.29	-3.23 (inactive)	0.112 (inactive)	0.0041 (inactive)	0.589 (inactive)	2.6	1.87	0.188	0.538	-0.241
CCOC(=O)CCN1C(=O)[C@H]2[C@H]3[C@H](O)[C@H](O)CC(=O)[C@H]3CC[C@H]2C1=O	0.683	0.676	-0.186	0.29	0.369	0.364	-0.648	0.413	0.125	0.524 (inactive)	0.0032	-3.04 (inactive)	-0.829 (inactive)	0.429 (inactive)	-0.236 (inactive)	0.275	-0.183	0.269	0.326	0.693
